This is part of a sample that, as a whole, favours compounds with a hit. Of some 83,000 tested, about 20% had one in any assay.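 Compound tested at a single concentration for 48 hours in 96-well plates; a percent growth value below 10 was scored as active.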 Values without a mark were called inactive. Active and inactive are the calls of the source.
How the values were obtained:
Assay in all cases: NCI-60 one-dose screen, 48 h (100 = growth as untreated, 0 = no growth, -100 = all killed)
Conditions in all cases: 10 µM unless noted
T-47D breast = tested on: T-47D breast
BT-549 breast = tested on: BT-549 breast
MDA-MB-435 melanoma = tested on: MDA-MB-435 melanoma
SW-620 colon = tested on: SW-620 colon
MCF7 breast = tested on: MCF7 breast
HCC-2998 colon = tested on: HCC-2998 colon
KM12 colon = tested on: KM12 colon
HCT-116 colon = tested on: HCT-116 colon

Compound | growth (T-47D breast) | growth (BT-549 breast) | growth (MDA-MB-435 melanoma) | growth (SW-620 colon) | growth (MCF7 breast) | growth (HCC-2998 colon) | growth (KM12 colon) | growth (HCT-116 colon)
O=c1oc2ccccc2cc1C1=NN=C(SCc2ccccc2)SC1 | 85.5% | 102% | 107% | 106% | 94.3% | 109% | 99.7% | 
C=C(C)[C@@H]1CC[C@]2(C(=O)NCCNCCN)CC[C@]3(C)[C@H](CC[C@@H]4[C@@]5(C)C/C(=C/c6ccncc6)C(=O)C(C)(C)[C@@H]5CC[C@]43C)[C@@H]12 | 80.8% | 95.2% | 92.7% | 92.7% | 97.6% | 91.6% | 96.9% | 
COc1ccc2c(O)c(/C=C3\N=Nc4ccccc43)oc2c1C[C@@H]1CCNC[C@H]1F | 94.3% | 73.8% | 68.3% | 6.01% (active) | 18.3% |  | 10.9% | -68.2% (active)
CCN(CC)c1ccc(/C=C/C(=O)c2ccc(Nc3nc(Nc4ccccc4)nc(Nc4ccccc4)n3)cc2)cc1 | 12.3% | 52.1% | 51.4% | 70.3% | 29.2% | 66.5% | 45.4% | 
O=c1oc2c(cnc3ccccc32)cc1-c1ccsc1 | 85.9% | 100% | 102% | 96.8% | 33.2% | 123% | 94% | 
N#Cc1cnc(NCCc2ccncc2)nc1-n1cnc2ccccc21 | 54.5% | 48.5% | 69% | 58.8% | 64.4% | 58.5% | 25.9% | 
O=C(Nc1ncc(Cc2ccc(Cl)c(C(F)(F)F)c2)s1)c1ccc2nnsc2c1 | 24.8% | 65.5% | 22.6% | 44.3% | 20.4% |  | 37.8% | 
CCOC(=O)CNP(=O)(OC[C@@H](Cc1ccccc1)NC(=O)c1cc2ccccc2s1)Oc1ccccc1 (some centres not stated) | 55.3% | 74.6% | 8.66% (active) | 47.3% | 51.2% |  | 42.3% | 
N#CC1CCc2c(c(-c3cn[nH]c3C(F)(F)F)nc3c(F)cc4[nH]ncc4c23)C1 (configuration not stated) | 1.96% (active) | -11.6% (active) | 7.99% (active) | 8.48% (active) | 12.9% | 44% | 13.6% | 
N#CC1C=CN(CC(N)=O)c2ccc3cccnc3c21 (configuration not stated) | 90.9% | 102% | 102% | 104% | 85.8% | 106% | 105% | 
O=C1c2cccc3cccc(c23)C(=O)N1N1C(=O)c2cccc3c(N4CCOCC4)ccc(c23)C1=O | 91.7% | 87.2% | 102% | 100% | 94.9% |  | 100% | 
C=C1C(=O)O[C@H]2[C@H]1CC/C(COC(=O)N[C@H]1C[C@H](O[C@H]3C[C@](O)(C(=O)CO)Cc4c(O)c5c(c(O)c43)C(=O)c3c(OC)cccc3C5=O)O[C@@H](C)[C@H]1O)=C\CC[C@@]1(C)O[C@@H]21 | 29.7% | 22.7% | 66% | 1.42% (active) | 12.1% | 99.3% | 90.1% | 
O=C1/C(=C/c2cccs2)SC(=S)N1CCCN1CCOCC1 | 67.4% | 102% | 92.1% | 101% | 73.8% | 112% | 96.8% | 
Cc1ccc(-c2nn(-c3ccccc3)cc2C=C2C(=O)ON=C2C(C)C)cc1 | 78.6% | 113% | 63.5% | 47.2% |  | 68.7% | 69.8% | 26%
COc1ccccc1Nc1nc2c(s1)C1=CC[C@H]3[C@@H]4CC[C@H]([C@H](C)CCCC(C)C)[C@@]4(C)CC[C@@H]3[C@@]1(C)CC2 | 105% | 110% | 103% | 101% | 113% | 101% | 101% | 

From PubChem BioAssay (NCI)
